In PubChem BioAssay (Tox21):
Values joined by “and” are separate entries in the source; they are usually repeats but may differ in a detail not shown here. Equal entries are not always repeated. Unmarked numbers belong to inactive results. Entries that show only a call come without a potency. Active and inactive are the calls of the source. Unless noted, the call rests on the fitted dose curve; in most records, active means well fitted curve in the direction sought with a large enough effect in the repeat runs; inconclusive means weak or mixed curves; inactive means flat fitted curve, though single readings scatter.

Assays:
[1] = qHTS assay to test for compound auto fluorescence at 535 nm (green) in HEK293 cells (AID 720680)
[2] = qHTS assay to test for compound auto fluorescence at 460 nm (blue) in HEK293 cell free culture (AID 720681); further: potency means the concentration at half of the fitted maximal effect
Procedure, shortened: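 Blue fluorescence (Ex 405/Em 460 nm, triamterene-equivalent) was read immediately after pin transfer of compound or DMSO into medium (DMEM, 10% FBS) without cells.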

[3] = qHTS assay to test for compound auto fluorescence at 535 nm (green) in HEK293 cell free culture (AID 720682)
Procedure, shortened: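 No cells present: wells hold DMEM supplemented with 10% FBS, into which compound or vehicle is pinned. Green emission is then recorded (485 nm excitation, 535 nm emission) and scaled to fluorescein.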

[4] = qHTS assay to test for compound auto fluorescence at 590 nm (red) in HEK293 cell free culture (AID 720683)
Procedure, shortened: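 Red-channel autofluorescence of compounds in culture medium (DMEM, 10% FBS), no cells, measured at 540/590 nm. Rose Bengal sodium is the reference fluorophore for equivalence.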

[5] = qHTS assay to test for compound auto fluorescence at 590 nm (red) in HepG2 cell free culture (AID 720684)
Procedure, shortened: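 No cells present: MEM + 10% FBS only. Compound pinned in, red label read (540/590 nm). Activity = fluorescence equivalent to Rose Bengal sodium.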

[6] = qHTS assay to test for compound auto fluorescence at 460 nm (blue) in HepG2 cell free culture (AID 720685)
Procedure, shortened: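 Cell-free plates of MEM plus 10% FBS received 23 nL compound or DMSO vehicle; blue-channel (405/460 nm) intensity scored against triamterene as reference fluorophore.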

[7] = qHTS assay to test for compound auto fluorescence at 535 nm (green) in HepG2 cell free culture (AID 720686)
[8] = qHTS assay to test for compound auto fluorescence at 460 nm (blue) in HepG2 cells (AID 720687)
Procedure, shortened: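 Blue-channel autofluorescence (Ex/Em 405/460 nm, triamterene-equivalent) was measured after 1 hr compound exposure at 37 C, 5% CO2. Cells were HepG2, plated overnight at 37 C in MEM plus 10% FBS.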

[9] = target: Glucocorticoid receptor (Homo sapiens) (UniProt P04150); experiment: qHTS assay to identify small molecule antagonists of the glucocorticoid receptor (GR) signaling pathway (AID 720692; active means well fitted inhibition curve with a large enough effect in the signal ratio in the repeat runs, not every such curve was filed as active; inconclusive means weak or mixed curves, or effect the other way; inactive means no such curve, though single readings can be large or run the other way; the % refers to the signal ratio; further: potency means the concentration at half of the fitted maximal effect)
Procedure, shortened: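 Tox21 10K library screened in concentration-response for blockade of dexamethasone (5 nM final)-induced GRE-bla reporter activity in HeLa cells; 18 h treatment, fluorescence read.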

[10] = target: Glucocorticoid receptor (Homo sapiens) (UniProt P04150); experiment: qHTS assay to identify small molecule agonists of the glucocorticoid receptor (GR) signaling pathway (AID 720691; active means well fitted activation curve with a large enough effect in the signal ratio in the repeat runs, not every such curve was filed as active; inconclusive means weak or mixed curves, or effect the other way; inactive means no such curve, though single readings can be large or run the other way; the % refers to the signal ratio; further: potency means the concentration at half of the fitted maximal effect); conditions: GR-bla HeLa, beta-lactamase reporter ratio, 18 h; activation: at 62.4 µM (top of the series)
Procedure, shortened: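 Measures GR pathway activation through a GRE-beta-lactamase reporter stably integrated in HeLa cells, with 18 h compound treatment at 37 C and fluorescence detection using a FRET substrate.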

Sequence of Glucocorticoid receptor (Homo sapiens) (P04150 whole entry, looked up): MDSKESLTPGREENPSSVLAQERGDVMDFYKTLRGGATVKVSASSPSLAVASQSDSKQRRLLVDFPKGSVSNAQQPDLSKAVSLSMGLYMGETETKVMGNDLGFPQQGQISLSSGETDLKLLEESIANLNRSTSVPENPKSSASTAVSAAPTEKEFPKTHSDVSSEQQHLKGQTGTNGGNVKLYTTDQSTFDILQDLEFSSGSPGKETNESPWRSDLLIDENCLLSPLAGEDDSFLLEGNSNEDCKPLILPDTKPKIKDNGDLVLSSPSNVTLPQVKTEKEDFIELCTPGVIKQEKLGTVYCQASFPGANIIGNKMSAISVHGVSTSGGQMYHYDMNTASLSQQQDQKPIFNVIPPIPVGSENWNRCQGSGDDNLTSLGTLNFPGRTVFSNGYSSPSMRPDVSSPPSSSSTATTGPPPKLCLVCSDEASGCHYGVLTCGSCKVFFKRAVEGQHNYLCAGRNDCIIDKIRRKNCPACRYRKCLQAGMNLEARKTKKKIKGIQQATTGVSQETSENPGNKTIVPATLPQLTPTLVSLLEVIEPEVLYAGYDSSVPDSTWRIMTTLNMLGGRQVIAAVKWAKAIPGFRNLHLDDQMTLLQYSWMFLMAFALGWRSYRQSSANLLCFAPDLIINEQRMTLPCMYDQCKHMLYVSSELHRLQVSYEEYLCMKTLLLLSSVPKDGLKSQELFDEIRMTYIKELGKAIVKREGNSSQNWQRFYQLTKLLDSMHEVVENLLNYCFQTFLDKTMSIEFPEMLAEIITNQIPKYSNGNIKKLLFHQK

## Clc1ccccc1C(c1ccccc1)(c1ccccc1)n1ccnc1
[1]
  outcome: inactive
[2]
  Potency: inactive
[3]
  outcome: inactive
[4]
  Potency: inactive
[5]
  Potency: inactive
[6]
  Potency: inactive
[7]
  Potency: inactive
[8]
  Potency: inactive
[9]
  Potency: 7.23 µM (active)

## Cc1cccc(CN2CCN(C(c3ccccc3)c3ccc(Cl)cc3)CC2)c1 (stereo not drawn)
[1]
  fluorescence, % of fluorescein: 0.0512% [at 18.6 µM]
[2]
  fluorescence, % of fluorescent control: -0.0116% [at 18.6 µM]
[3]
  activity change: -0.0053% [at 18.6 µM]
[4]
  fluorescence, % of fluorescent control: 0.0211% [at 18.6 µM]
[5]
  fluorescence, % of Rose Bengal: 0.0634% [at 18.6 µM]
[6]
  fluorescence, % of fluorescent control: -0.0261% [at 18.6 µM]
[7]
  fluorescence, % of fluorescein control: -0.0169% [at 18.6 µM]
[8]
  fluorescence, % of fluorescent control: -0.0938% [at 18.6 µM]
[10]
  Potency: inactive
[9]
  Potency: inactive

## C=C(C)C(=O)OCC[N+](C)(C)C
[1]
  outcome: inactive
[2]
  Potency: inactive
[3]
  outcome: inactive
[4]
  Potency: inactive
[5]
  Potency: inactive
[6]
  Potency: inactive
[7]
  Potency: inactive
[8]
  Potency: inactive
[10]
  Potency: inactive
[9]
  Potency: inactive

## Cc1ccc(O)c2ncccc12
[1]
  outcome: inactive
[2]
  Potency: inactive
[3]
  outcome: inactive
[4]
  Potency: inactive
[5]
  Potency: inactive
[6]
  Potency: inactive
[7]
  Potency: inactive
[8]
  Potency: inactive
[9]
  Potency: inactive

## CN(C/C=C/C#CC(C)(C)C)Cc1cccc2ccccc12
[1]
  outcome: inactive
[2]
  Potency: inactive
[3]
  outcome: inactive
[4]
  Potency: inactive
[5]
  Potency: inactive
[6]
  Potency: inactive
[7]
  Potency: inactive
[8]
  Potency: inactive
[10]
  Potency: inactive
[9]
  Potency: inactive

## CCCCC(CC)COC(=O)c1ccccc1C(=O)O (stereo not drawn)
[1]
  outcome: inactive
[2]
  Potency: inactive
[3]
  outcome: inactive
[4]
  Potency: inactive
[5]
  Potency: inactive
[6]
  Potency: inactive
[7]
  Potency: inactive
[8]
  Potency: inactive
[10]
  Potency: inactive
[9]
  Potency: 39.6 µM (active)

## Clc1ccc2nsnc2c1NC1=NCCN1
[1]
  outcome: inactive
[2]
  Potency: inactive
[3]
  outcome: inactive
[4]
  Potency: inactive
[5]
  Potency: inactive
[6]
  Potency: inactive
[7]
  Potency: inactive
[8]
  Potency: inactive
[9]
  Potency: inactive

## O=C1Cc2cc(CCN3CCN(c4nsc5ccccc45)CC3)c(Cl)cc2N1
[1]
  outcome: inactive
[2]
  Potency: inactive
[3]
  outcome: inactive
[4]
  Potency: inactive
[5]
  Potency: inactive
[6]
  Potency: inactive
[7]
  Potency: inactive
[8]
  Potency: inactive
[10]
  Potency: 21.3 µM (active)
[9]
  Potency: inactive

## Cc1ccc2oc(CN(Cc3ccccc3)C(=O)Nc3c(F)cc(F)cc3F)c(-c3ccc(Cl)cc3)c2c1
[1]
  outcome: inactive
[2]
  Potency: inactive
[3]
  outcome: inactive
[4]
  Potency: inactive
[5]
  Potency: inactive
[6]
  Potency: inactive
[7]
  Potency: inactive
[8]
  Potency: inactive
[10]
  Potency: inactive
[9]
  Potency: inactive

## COc1cc(/C=C/C(=O)O[C@H]2CC[C@]34C[C@]35CC[C@]3(C)[C@@H]([C@H](C)CCC=C(C)C)CC[C@@]3(C)[C@@H]5CC[C@H]4C2(C)C)ccc1O
[1]
  outcome: inactive
[2]
  Potency: inactive
[3]
  outcome: inactive
[4]
  Potency: inactive
[5]
  Potency: inactive
[6]
  Potency: inactive
[7]
  Potency: inactive
[8]
  Potency: inactive
[10]
  Potency: 1.51 µM [inconclusive] (active)
[9]
  Potency: inactive

## CC(C)CCCCCCCCCCCCCCC(=O)O
[1]
  outcome: inactive
[2]
  Potency: inactive
[3]
  outcome: inactive
[4]
  Potency: inactive
[5]
  Potency: inactive
[6]
  Potency: inactive
[7]
  Potency: inactive
[8]
  Potency: inactive
[10]
  Potency: inactive
[9]
  Potency: inactive

## Oc1cccc2cc3cccc(O)c3c(O)c12
[1]
  outcome: inactive
[2]
  Potency: inactive
[3]
  outcome: inactive
[4]
  Potency: inactive
[5]
  Potency: inactive
[6]
  Potency: inactive
[7]
  Potency: inactive
[8]
  Potency: inactive
[10]
  Potency: inactive
[9]
  Potency: inactive

## CC(C)=CCOc1ccc(/C=C/C(=O)c2ccc(OCC=C(C)C)cc2OCC(=O)O)cc1
[1]
  outcome: inactive
[2]
  Potency: inactive
[3]
  outcome: inactive
[4]
  Potency: inactive
[5]
  Potency: inactive
[6]
  Potency: inactive
[7]
  Potency: inactive
[8]
  Potency: inactive
[10]
  Potency: inactive
[9]
  Potency: 7.56 µM (active)

## C[n+]1ccn(Cc2ccccc2)c1
[1]
  outcome: inactive
[2]
  Potency: inactive
[3]
  outcome: inactive
[4]
  Potency: inactive
[5]
  Potency: inactive
[6]
  Potency: inactive
[7]
  Potency: inactive
[8]
  Potency: inactive
[10]
  Potency: inactive
[9]
  Potency: inactive

## C[C@H](CCC(=O)O)[C@H]1CC[C@H]2[C@@H]3CC[C@@H]4C[C@H](O)CC[C@]4(C)[C@H]3CC[C@]12C
[1]
  outcome: inactive
[2]
  Potency: inactive
[3]
  outcome: inactive
[4]
  Potency: inactive
[5]
  Potency: inactive
[6]
  Potency: inactive
[7]
  Potency: inactive
[8]
  Potency: inactive
[10]
  Potency: inactive
[9]
  Potency: 19.4 µM (active) and 43.6 µM (active)

## CC(=O)SC[C@@H](Cc1ccccc1)C(=O)NCC(=O)OCc1ccccc1
[1]
  fluorescence, % of fluorescein: -0.0812% [at 18.6 µM]
[2]
  fluorescence, % of fluorescent control: 0.0019% [at 18.6 µM]
[3]
  activity change: -0.0233% [at 18.6 µM]
[4]
  fluorescence, % of fluorescent control: 0.587% [at 18.6 µM]
[5]
  fluorescence, % of Rose Bengal: -0.444% [at 18.6 µM]
[6]
  fluorescence, % of fluorescent control: -0.074% [at 18.6 µM]
[7]
  fluorescence, % of fluorescein control: -0.0189% [at 18.6 µM]
[8]
  fluorescence, % of fluorescent control: 0.351% [at 18.6 µM]
[10]
  Potency: inactive
[9]
  Potency: inactive

## CCCCCOC(=O)CCCC
[1]
  outcome: inactive
[2]
  Potency: inactive
[3]
  outcome: inactive
[4]
  Potency: inactive
[5]
  Potency: inactive
[6]
  Potency: inactive
[7]
  Potency: inactive
[8]
  Potency: inactive
[10]
  Potency: inactive
[9]
  Potency: inactive

## CNc1ccc(O)cc1
[1]
  outcome: inactive
[2]
  Potency: inactive
[3]
  outcome: inactive
[4]
  Potency: inactive
[5]
  Potency: inactive
[7]
  Potency: inactive
[8]
  Potency: inactive

## Fc1ccc(C(c2ccc(F)cc2)N2CCN(C/C=C/c3ccccc3)CC2)cc1
[1]
  outcome: inactive
[2]
  Potency: inactive
[3]
  outcome: inactive
[4]
  Potency: inactive
[5]
  Potency: inactive
[7]
  Potency: inactive
[8]
  Potency: inactive
[10]
  Potency: inactive

## CCCCCCCCCCC=O
[1]
  outcome: inactive
[2]
  Potency: inactive
[3]
  outcome: inactive
[4]
  Potency: inactive
[5]
  Potency: inactive
[7]
  Potency: inactive
[8]
  Potency: inactive
[10]
  Potency: inactive
[9]
  Potency: inactive

## CC[C@@]1(O)C(=O)OCc2c1cc1n(c2=O)Cc2cc3c(CN(C)C)c(O)ccc3nc2-1
[1]
  outcome: inactive
[2]
  Potency: 14.1 µM (active)
[3]
  outcome: inactive
[4]
  Potency: inactive
[5]
  Potency: inactive
[7]
  Potency: inactive
[10]
  Potency: inactive
